Laboratory results published in the supplement of paper PMC10981050.
Values joined by “and” are separate entries in the source; they are usually repeats but may differ in a detail not shown here. Equal values may be shown once. Where a name gives a salt, the structure may show the parent alone.

Columns and labels:
Assay in all cases: cell viability relative to vehicle control; higher = less cytotoxic
Conditions in all cases: 10 µM
K562 = system: K562
In short: (§1)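 CRISPR-edited mutant clones and isogenic wild-type clones from four leukaemia lines were screened against Selleck bioactive, kinase and epigenetic probe libraries, with identity-inconsistent compounds excluded. Each compound was acoustically dispensed at a single 10 µM dose into 384-well plates holding 2000 cells in 50 µL medium per well. After 48 h the supernatant was removed and CellTiter-Glo luminescence was read. Viability was expressed as percent of the on-plate vehicle control and analysed in Genedata Screener.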

MARIMO = system: MARIMO
In short: as §1

MOLM14 = system: MOLM14
In short: as §1

OCI-AML2 = system: OCI-AML2
In short: as §1

SMILES	cell viability (K562; SRSF2 genotype: SRSF2 P95H/wt)	cell viability (K562; SRSF2 genotype: SRSF2 wt/wt) [%]	cell viability (MARIMO; SRSF2 genotype: SRSF2 P95H/wt) [%]	cell viability (MARIMO; SRSF2 genotype: SRSF2 wt/wt) [%]	cell viability (MOLM14; SRSF2 genotype: SRSF2 P95H/wt) [%]	cell viability (MOLM14; SRSF2 genotype: SRSF2 wt/wt) [%]	cell viability (OCI-AML2; SRSF2 genotype: P95H/wt) [%]	cell viability (OCI-AML2; SRSF2 genotype: wt/wt) [%]
CCCCCOc1ccccc1/C(=C\SC)n1ccnc1 [Neticonazole Hydrochloride]	66.4% and 59.1%	68.9	45.7	39	59.7	54.8	25.7	26
Cc1nc2n(c(=O)c1CCN1CCC(c3noc4cc(F)ccc34)CC1)CCCC2O (stereo unspecified) [Paliperidone]	84.4% and 93.4%	80.7	90.2	93.2	83.5	91.8	89	91.2
CCS(=O)(=O)CCn1c([N+](=O)[O-])cnc1C [Tinidazole]	96.7% and 92.4%	100	96.6	97.2	95.1	98.2	102	102
COc1cc(N2CCC(N3CCN(C)CC3)CC2)ccc1Nc1ncc(Cl)c(Nc2ccccc2S(=O)(=O)C(C)C)n1	78.8% and 75.5%	72.5	36.4	30.1	7.58	12.7	7.82	16.6
CCCCC[C@H](O)CC(=O)CCc1ccc(O)c(OC)c1 [6-Gingerol]	87.8% and 85.7%	82.9	86.8	98.7	90.6	95.5	90.9	81.8
CC1(C)CCCC2(C)OC(=O)C=C12 (stereo unspecified) [Dihydroactinidiolide]	104% and 93.7%	94.5	97.6	104	93.8	99.7	91.1	104
CCN(CC)CCNC(=O)c1c(C)[nH]c(/C=C2\C(=O)Nc3ccc(F)cc32)c1C [Sunitinib]	22.8% and 26.6%	17.6	23.4	23.4	0.2	0.37	0.48	2.85
CN(C)C(=O)CCSC(SCCC(=O)O)c1cccc(/C=C/c2ccc3ccc(Cl)cc3n2)c1 (stereo unspecified)	102% and 103%	98.5	110	111	108	107	101	103
CCC(C)n1ncn(-c2ccc(N3CCN(c4ccc(OCC5COC(Cn6cncn6)(c6ccc(Cl)cc6Cl)O5)cc4)CC3)cc2)c1=O (stereo unspecified) [Itraconazole (Sporanox)]	76.7% and 94.4%	83.1	49.6	55	71.1	96.7	50.8	55.4
Cc1noc(C)c1-c1ccc(-c2cc(C(N)=O)c(NC(N)=O)s2)c(O[C@H]2CCNC2)c1	101%	93.8	94.9	103	89.5	99.7	101	105
CCC(=O)O[C@@H]1CC(=O)O[C@H](C)C/C=C/C=C/[C@H](O)[C@H](C)C[C@H](CC=O)[C@H](O[C@@H]2O[C@H](C)[C@@H](O[C@H]3C[C@@](C)(O)[C@@H](OC(=O)CC)[C@H](C)O3)[C@H](N(C)C)[C@H]2O)[C@H]1OC [Midecamycin]	84.3% and 87.1%	89.5	89.3	102	93.3	93.7	96.2	97.4
CC(O)c1ccc(S(=O)(=O)NC(=O)NC2CCCCC2)cc1 (stereo unspecified) [Hydroxyhexamide]	106% and 96%	107	103	99	101	104	104	106
Cc1coc2c1C(=O)C(=O)c1c-2ccc2c(C)cccc12 [Tanshinone I]	66.7% and 48.1%	41.4	70.6	63.4	76.1	48.3	57.5	60
Cn1cc(/C=C/C(=O)c2cccc(F)c2)cc1/C=C/C(=O)NO	90.3% and 97.5%	99.5	61.5	72.4	70.1	64.5	59.5	65.3
CC(=O)c1ccc(C)cc1O [2'-Hydroxy-4'-methylacetophenone]	97.1% and 95%	104	95.6	103	102	102	94.5	107
C[C@@H](c1ncncc1F)[C@](O)(Cn1cncn1)c1ccc(F)cc1F [Voriconazole]	102% and 99.5%	99	107	106	99.5	101	104	108
CCc1ccc(CCOc2ccc(CC3SC(=O)NC3=O)cc2)nc1 (stereo unspecified) [Pioglitazone hydrochloride (Actos)]	100% and 97%	93.4	104	102	96.4	100	95.7	93.5
Cc1ccccc1C(OCCN(C)C)c1ccccc1 (stereo unspecified) [Orphenadrine Hydrochloride]	99.9% and 97.1%	101	86.2	92.2	100	103	101	98.8
CN[C@@H](C)C(=O)N[C@H](C(=O)N1CCC[C@H]1C(=O)N[C@H]1c2ccccc2C[C@H]1OCC#CC#CCO[C@@H]1Cc2ccccc2[C@@H]1NC(=O)[C@@H]1CCCN1C(=O)[C@@H](NC(=O)[C@H](C)NC)C1CCCCC1)C1CCCCC1	0.57% and 0.73%	0.61	0.76	0.89	0.51	0.62	0.56	0.58
CC(=O)c1ccc(NN=C(C(N)=O)C2=NC(C)(C)Cc3ccccc32)cc1	79.9% and 87.9%	86.9	56.1	58.1	15	14.7	30.5	40.5
C[C@@H](O)[C@H]1C(=O)N2C(C(=O)O)=C(S[C@@H]3CN[C@H](C(=O)Nc4cccc(C(=O)O)c4)C3)[C@H](C)[C@H]12 [Ertapenem sodium]	108% and 107%	105	103	109	99.6	107	97.1	99.8

SMILES	cell viability (K562; SRSF2 genotype: SRSF2 P95H/wt)	cell viability (K562; SRSF2 genotype: SRSF2 wt/wt) [%]	cell viability (MARIMO; SRSF2 genotype: SRSF2 P95H/wt) [%]	cell viability (MARIMO; SRSF2 genotype: SRSF2 wt/wt) [%]	cell viability (MOLM14; SRSF2 genotype: SRSF2 P95H/wt) [%]	cell viability (MOLM14; SRSF2 genotype: SRSF2 wt/wt) [%]	cell viability (OCI-AML2; SRSF2 genotype: P95H/wt) [%]	cell viability (OCI-AML2; SRSF2 genotype: wt/wt) [%]
CCCCOc1c(C(=O)c2c(F)cc(C)cc2F)c[nH]c2nncc1-2	104% and 105%	114	72.6	84.8	68.8	87.7	57.1	59.5
O=C1c2ccccc2C(=O)c2c1ccc(O)c2O [Alizarin]	101% and 104%	101	103	99.5	97	102	101	93
Cc1oncc1C(=O)Nc1ccc(C(F)(F)F)cc1 [Leflunomide]	93.4% and 96.5%	86.8	94.9	90.1	102	98.3	80.3	85.1
CC12CCC(CC1)C(C)(C)O2 [Eucalyptol]	104% and 102%	104	101	101	104	101	102	103
CCOC(=O)N[C@@H]1CC[C@@H]2[C@@H](C1)C[C@H]1C(=O)O[C@H](C)[C@H]1[C@H]2/C=C/c1ccc(-c2cccc(F)c2)cn1	80.4% and 87%	80.8	83.3	82.5	81.6	83.6	65.1	64.7
COc1ccc([C@@H]2Sc3ccccc3N(CCN(C)C)C(=O)[C@@H]2OC(C)=O)cc1 [Diltiazem HCl]	99.8% and 95.7%	91.9	98	98.1	99.3	98.7	94.1	99.1
CC(=O)OCC(=O)[C@@]1(O)CC[C@H]2[C@@H]3CCC4=CC(=O)C=C[C@]4(C)[C@H]3[C@@H](O)C[C@@]21C [Prednisolone acetate (Omnipred)]	87.3% and 81.8%	84.8	86.1	84	80.5	80.3	73.3	87
CC(=O)Oc1ccc2c(c1)Oc1cc(OC(C)=O)ccc1C21OC(=O)c2cc(C(=O)ON3C(=O)CCC3=O)ccc21.CC(=O)Oc1ccc2c(c1)Oc1cc(OC(C)=O)ccc1C21OC(=O)c2ccc(C(=O)ON3C(=O)CCC3=O)cc21	90.8% and 93.8%	99.6	98.1	77.4	92.8	63.6	75.5	77.9
COC(=O)[C@@H]1CC2=CC(=O)CC[C@]2(C)[C@@]23O[C@@H]2C[C@@]2(C)[C@@H](CC[C@@]24CCC(=O)O4)[C@H]13 [Eplerenone]	98.4% and 103%	103	98	103	107	95.6	100	101
Cc1[nH]cnc1CN1CCc2c(c3ccccc3n2C)C1=O [Alosetron Hydrochloride]	93.1% and 95.7%	88.6	93.7	102	93.2	100	91.6	101
N=c1ccn2c(n1)O[C@H]1[C@H](O)[C@@H](CO)O[C@H]12 [Cyclocytidine HCl]	92.8% and 103%	101	27.8	29	11.3	2.48	9.61	9.31
COc1ccc(S(=O)(=O)NCc2ccc(C(=O)NCCc3ccc(Cl)cn3)cc2)cc1	83.3% and 86.3%	81.6	84.3	105	83.4	90.9	92.7	104
Nc1nc(=S)c2ncn([C@H]3C[C@H](O)[C@@H](CO)O3)c2[nH]1	29.9% and 33.4%	29.9	56.1	44.8	44.1	31.7	22.8	27.8
CNC(=O)c1cc(Oc2ccc(NC(=O)Nc3cc(C(C)(C)C)nn3-c3ccc4ncccc4c3)c(F)c2)ccn1 [DCC-2036 (Rebastinib)]	28.3% and 35.4%	27.5	11.8	4.62	1.63	1.54	3.03	14
CNc1nc(-c2ccc3c(N)n[nH]c3c2)cc(N2C[C@@H](C(=O)NC3CCCCC3)CC[C@H]2C)n1	78.3% and 74.9%	73.5	72.1	72.8	42.3	39.5	47.6	40.7
CC1(C)CCCC2(C)C1CCC1(C)OCCC12 (single isomer, unassigned; (-)) [(-)-Ambroxide]	94.6% and 94.5%	99.7	97.9	101	95.9	96.4	98	103
O=S1(=O)CCN(CN2CCS(=O)(=O)NC2)CN1 [Taurolidine]	98.7% and 105%	108	104	111	103	105	123	97.5
O=c1c(-n2ccnn2)c[nH]n1-c1cc(N2CCOCC2)ncn1 [Molidustat(BAY 85-3934)]	96.1% and 100%	90.2	81.8	98.1	87.9	93.6	85.2	87.9
CC(C)(N)C(=O)N[C@H](COCc1ccccc1)C(=O)N1CCC2(CC1)CN(S(C)(=O)=O)c1ccccc12 [Ibutamoren mesylate]	91.5% and 97.4%	90	81.1	92	80.1	89.5	82.3	78.9
Cn1c(N2CCCCS2(=O)=O)nc(C(=O)NCc2ccc(F)cc2)c(O)c1=O	110%	113	108	115	112	111	112	102
CC(C)C(=O)Nc1ccc([N+](=O)[O-])c(C(F)(F)F)c1 [Flutamide (Eulexin)]	92.3% and 90.8%	101	90.3	92.3	96.8	95.4	90.5	90.1
